Source: PubChem BioAssay (NCI)
Where “and” joins values, the source holds several entries; their conditions need not be identical. Identical values can stand only once. About 83,000 compounds went through this panel and 20% of them were active in at least one assay; those are over-represented in the sample as a whole.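 Single-concentration screen, 48 h exposure, 96-well plates. Endpoint: percent growth. Below 10 = active.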 Calls of active or inactive are those of the source.

tested on: KM12 colon; assay: NCI-60 one-dose screen, 48 h (100 = growth as untreated, 0 = no growth, -100 = all killed); conditions: 10 µM
Method: Growth inhibition of the KM12 human tumor cell line is measured as a screen for anti-cancer activity. Cells are grown in 96 well plates and exposed to the test compound for 48 hours. Compounds are tested at a single concentration, which is 10^-5 M for most compounds. The reported endpoint is percent growth (GI% or GIPRCNT), where numbers from 0 - 100% represent growth inhibition, and numbers from -100% - 0 represent cell death. For example, a value of 40 represents 60% growth inhibition. A value of 0 means no net growth occurred over the course of the experiment. A value of -40 indicates 40% of cells at the beginning of the experiment died by the end of the experiment. A value of -100 means all cells are dead at the end of the experiment.
NCI-60 Human Tumor Cell Lines Screen was performed using the standard one-dose NCI protocol, which is described in more detail at https://dtp.cancer.gov/discovery_development/nci-60/default.htm.
Compounds with GIPRCNT values below 10 were considered active. Activity score was based on GIPRCNT using the following formula: […]
Score is 0 for GIPRCNT values of 100 or above, 50 for GIPRCNT values of 0, and 100 for GIPRCNT values of -100.

Row | SMILES | growth
1 | COc1ccc(-c2cscc2N)cc1 | 69.6% (inactive)
2 | O=C(Nc1cccc(Br)c1)Oc1cccc2cccnc12 | 110% (inactive)

same assay, conditions: 10 µM unless noted

Row | SMILES | growth
3 | N#CSCc1ccc(Cl)c(CSC#N)c1 | 28.2% (inactive)
4 | O=C1N[C@H]2[C@H](CS[C@H]2CCCCC(=O)N(CCP(c2ccccc2)c2ccccc2)CCP(c2ccccc2)c2ccccc2)N1 | 59.9% (inactive)
5 | CC(C)(C)CC(C)(C)c1ccc(OCCSC(=N)N)cc1 | 32.8% (inactive)
6 | NC(=O)/C=C/C(=O)c1c(Cl)cccc1Cl | -51.4% (active)
7 | N#CC1C(=O)SC2c3ccccc3C(=O)c3ccccc3C12 (stereo not given) | 96.6% (inactive)
8 | C[n+]1c(/C=C/c2ccc([N+](=O)[O-])cc2)ccc2ccccc21 | 80.8% (inactive)
9 | CCOC(=O)/C=C/c1ccc([N+](=O)[O-])o1 | 87.4% (inactive)
10 | N#Cc1ccc([N+](=O)[O-])o1 | 102% (inactive)
11 | CN(C)c1ccc(C(=C2C=CC(=[N+](C)C)C=C2)c2ccc(N(C)C)cc2)cc1 (tested in a mixture with another compound) | -95.3% (active)
12 | CC1(C)CC([P+](c2ccccc2)(c2ccccc2)c2ccccc2)=NN1 | 21.7% (inactive)
13 | Cn1c2ccccc2c2nnc(N/N=C/c3ccccn3)nc21 | 23% (inactive)
14 | CCC(c1cccc(O)c1)C(CC)c1cccc(O)c1 (stereo not given) | 36.7% (inactive)
15 | COC(=O)[C@@]12OC[C@]34[C@H]([C@@H](O)[C@@H]1O)[C@@]1(C)[C@H](O)C(=O)C=C(C)[C@@H]1C[C@H]3OC(=O)C(OC(C)=O)[C@@H]24 (stereo not given in full) | -57.8% (active)
16 | Nc1ccc(SSc2ccc(N)cc2)cc1 | 86.1% (inactive)
17 | Oc1c(Cl)cc(Cl)c2cccnc12 | 54.2% (inactive) and 52.3% (inactive)
18 | CC(C)(C)c1ccc(O)c(C2CCCCC2)c1 | 91.1% (inactive)
19 | Cc1ccc(NS(=O)(=O)c2ccc(C)cc2)cc1 | 91.2% (inactive) and 89.2% (inactive)
20 | Oc1ccc(/C=N/NC(=S)Nc2ccccc2)nc1 | 11.3% (inactive)

Row | SMILES | growth
21 | CC1=CC(O)C2CC1C2(C)C (stereo not given) | 101% (inactive) and 114% (inactive)
22 | C=C(Cl)C(=NC(C)(C)C)Nc1ccccc1C | 80.9% (inactive)
23 | COc1cc(/C=C/C(C)=O)ccc1O | 90% (inactive) and 92.7% (inactive)
24 | O=C1NC(=O)/C(=C/C=C/c2ccccc2)S1 | 38% (inactive)
25 | CC(=O)Nc1cccc2cc(O)ccc12 | 110% (inactive) and 90.7% (inactive) and 103% (inactive)
26 | COC(=O)Nc1nc2ccc(C(=O)c3ccccc3)cc2[nH]1 | 11.2% (inactive) and -7.2% (active) and 3.76% (active)
27 | NC(N)=N/N=C/c1ccc([N+](=O)[O-])o1 | 82.3% (inactive)
28 | CCCCCC(CCCCC)C(=O)O | 109% (inactive)
29 | NC(=S)N/N=C\c1nccc2c(C(F)(F)C(F)(F)C(F)(F)F)cccc12 | 14.2% (inactive)
30 | Cc1cc(C(C)(CC(C)C)c2ccc(O)c(C)c2)ccc1O | 107% (inactive)
31 | O=C1C2=C(Nc3cc([N+](=O)[O-])ccc3N2)OC1c1c2ccccc2cc2ccccc12 (stereo not given) | 16.7% (inactive)
32 | CC(=O)C(=Cc1ccc(C=C(C(C)=O)C(C)=O)cc1)C(C)=O | -43.7% (active)
33 | Cc1ccc2c(ccc3c[n+]4c5ccccc5ccc4n32)c1 | -8.63% (active)
34 | CC(C)c1ccc2nc3ccc(C(=O)NCCN4CCN(c5ccccc5)CC4)cn3c(=O)c2c1 | 67.2% (inactive)
35 | CN(Cc1cnc2nc(N)nc(N)c2n1)c1ccc(C(=O)NC(CCC(=O)O)C(=O)O)cc1 (stereo not given) | 32.4% (inactive)
36 | Cc1cc(N)c2ccccc2[n+]1CCCCCCCCCC[n+]1c(C)cc(N)c2ccccc21 | -48.4% (active) and 6.86% (active)
37 | CN(C)c1ccc(/C=N/N=C(\C#N)[S][Sn]([Cl])([c]2ccccc2)[c]2ccccc2)cc1 | 63.3% (inactive)
38 | CNc1ccc2c(c1)c1ccccc1n2C | 104% (inactive)

same assay, conditions: 100 µM

Row | SMILES | growth
39 | COc1ccc(-c2cscc2N)cc1 | 21.1% (inactive)
40 | O=C(Nc1cccc(Br)c1)Oc1cccc2cccnc12 | 40.1% (inactive)
